From PubChem BioAssay (NCI)
About 83,000 compounds went through this panel and 20% of them were active in at least one assay; those are over-represented in the sample as a whole.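 Values shown are percent growth following 48 h exposure of cells in 96-well plates to a single concentration of compound; below 10 was considered active.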 A number with no mark means an inactive call.

These compounds were tested on OVCAR-5 ovarian (assay: NCI-60 one-dose screen, 48 h (100 = growth as untreated, 0 = no growth, -100 = all killed)). Details: 10 µM unless noted.

Compound	growth [%]
CN1CCN(c2nc3scc(-c4ccccc4)c3c(=O)[nH]2)CC1	93
O=C(COc1cccc(/C=C2\Oc3ccc4ccccc4c3C2=O)c1)c1ccc([N+](=O)[O-])cc1	100
CCCCCCCCCCN1CCC(N2CCCCC2)CC1	41.5
Nc1nc2c(c(=O)[nH]1)C1(C(=O)Nc3ccccc31)c1c(nc(N)[nH]c1=O)N2	112
O=c1c2ccccc2c2nccn2c2cc(Cl)ccc12	53.2
N#Cc1c(NC(=O)c2ccco2)[n+]([O-])c2cc(Cl)c(Cl)cc2[n+]1[O-]	87.4
CCOC(=O)N1CCC(N=C2CSc3nnc(-c4cc(C(F)(F)F)cc(C(F)(F)F)c4)n3N2)CC1	25.6
Cn1c(N2N=C(c3ccc(Cl)cc3)CC2c2ccccc2)nc(-c2ccccc2)c(C#N)c1=O (stereo not given)	99.6
CCSCC1CC(O)(c2ccccc2)C(c2ccccc2)C(c2ccc(Cl)cc2)O1 (stereo not given)	24.7
N#Cc1ccc(-c2csc(Nc3ccc4nc5n(c(=O)c4c3)CCC5)n2)cc1	103
CCCCNCCCN(CCCC)CCCNCCCC	108
COc1cccc(/C=C2\Cc3ccccc3C2=O)c1	111
C(#Cc1ccccc1C#Cc1ccccn1)c1ccc(OCCCCCCOc2ccc(C#Cc3ccccc3C#Cc3ccccn3)cc2)cc1	85.4
CN(C)c1ccc(-c2nc3ncc(Br)cc3o2)cc1	100
Cc1ccc(S(=O)(=O)N2CCN(C(=O)CSc3nc4ccc(C)cc4[nH]3)CC2)cc1	117
